Inconclusive results are not listed. Calls of active or inactive are those of the source. The call rests on the fitted dose curve; in most records, active means well fitted inhibition curve with a large enough effect; inconclusive means small, poorly fitted or top-dose-only effect; inactive means flat fitted curve, though single readings scatter.
Tests used:
Assay in all cases: qHTS profiling for inhibitors of Plasmodium falciparum proliferation (AID 504749); further: nearly all actives have a fitted effect of over 60% in size
Conditions in all cases: P. falciparum in erythrocytes, SYBR Green DNA, 72 h; series mostly up to 28.7 µM
CP335 = system: CP335
Summary of the method: (§1)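 Quantitative HTS: compounds pinned into medium, infected erythrocytes added (0.3% parasitemia, 2.5% hematocrit), 72 h culture at 37 C under 5% CO2. Saponin/Triton lysis with SYBR Green I, overnight RT, then fluorescence read.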

DFO2036 = system: DFO2036
Summary of the method: as §1

DIV14 = system: DIV14
Summary of the method: as §1

DIV17 = system: DIV17
Summary of the method: as §1

DIV30 = system: DIV30
Summary of the method: as §1

Dd2 = system: Dd2
Summary of the method: as §1

ECU = system: ECU
Summary of the method: as §1

FAB9 = system: FAB9
Summary of the method: as §1

GB4 = system: GB4
Summary of the method: as §1

HB3 = system: HB3
Summary of the method: as §1

ICS = system: ICS
Summary of the method: as §1

JCK = system: JCK
Summary of the method: as §1

N140 = system: N140
Summary of the method: as §1

P93_24 = system: P93_24
Summary of the method: as §1

P94_40 = system: P94_40
Summary of the method: as §1

PAD = system: PAD
Summary of the method: as §1

PC15 = system: PC15
Summary of the method: as §1

PC26 = system: PC26
Summary of the method: as §1

PC49 = system: PC49
Summary of the method: as §1

SC27B = system: SC27B
Summary of the method: as §1

Measured: Potency
Potency means the concentration at half of the fitted maximal effect.

OCC(O)C(O)C(O)CO (configuration not stated)
inactive: all assays above

COc1cccc2c1C(=O)c1c(O)c3c(c(O)c1C2=O)C[C@@](O)(C(=O)CO)C[C@@H]3O[C@H]1C[C@H](N)[C@H](OC2CCCCO2)[C@H](C)O1 (some centres not stated)
active: CP335 3.01 µM | DFO2036 3.55 µM | DIV14 3.79 µM | DIV17 2.39 µM | DIV30 6.75 µM | Dd2 2 µM | ECU 2 µM | FAB9 12.6 µM | GB4 4.78 µM | HB3 5.01 µM | ICS 0.708 µM | JCK 12.6 µM | N140 1.58 µM | P93_24 2.24 µM | P94_40 2.51 µM | PAD 2.24 µM | PC15 10 µM | PC26 7.57 µM | PC49 4.47 µM | SC27B 2.82 µM

CCCCCCCCCCCC(CC1OC(=O)C1CCCCCC)OC(=O)C(CC(C)C)NC=O (configuration not stated)
active: CP335 0.675 µM | DFO2036 0.501 µM | Dd2 0.794 µM | ECU 0.398 µM | HB3 1.26 µM | ICS 1.12 µM | JCK 1 µM | N140 0.631 µM | P93_24 0.891 µM | P94_40 0.355 µM | PC15 1.12 µM | PC49 0.891 µM | SC27B 0.447 µM

CCC(C(=O)O)C1CCC(C)C(C(C)C(O)C(C)C(=O)C(CC)C2OC3(C=CC(O)[C@@]4(CC[C@](C)(C5CC[C@@](O)(CC)C(C)O5)O4)O3)C(C)CC2C)O1 (some centres not stated)
active: CP335 0.379 µM | DFO2036 0.794 µM | DIV17 0.601 µM | DIV30 0.478 µM | Dd2 0.891 µM | ECU 1.58 µM | FAB9 2.24 µM | GB4 0.536 µM | HB3 0.891 µM | ICS 1 µM | JCK 4.47 µM | N140 0.891 µM | P93_24 0.891 µM | P94_40 0.501 µM | PAD 1.41 µM | PC15 2 µM | PC26 0.478 µM | PC49 2.51 µM | SC27B 0.794 µM

COc1ccc2c(c1OC)C(=O)OC2[C@H]1c2c(cc3c(c2OC)OCO3)CCN1C (some centres not stated)
inactive: all assays above

Nc1nc2c(c(=O)[nH]1)N(C=O)[C@H](CNc1ccc(C(=O)N[C@@H](CCC(=O)O)C(=O)O)cc1)CN2
inactive: all assays above

COc1ccc([C@@H]2CNC(=O)C2)cc1OC1CCCC1
inactive: all assays above
